HCV inh: blocks hepatitis C virus | Huh7.5.1 HCVcc-Cre infection, luciferase reporter, 44 h | hit rate 3.4% among 340,000 | Potency, µM (doses to about 41.8 µM), for the others: top-dose activity change, negative = inhibition, actives largely listed as inhibitors; active = well fitted inhibition curve with a large enough effect; inconclusive = small, poorly fitted or top-dose-only effect, or another doubt; inactive = no such curve, though single readings can be large or run the other way; note: potency is the fitted concentration of half-maximal effect
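After 44 h co-culture of compound, cells and HCVcc-Cre (~0.5 moi), substrate is added for 15 min at room temperature and luciferase measured over 15 sec. Cells were seeded at 1,000/well and pre-cultured 4 h.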
Vaccinia Venus: inhibitors of vaccinia virus (Venus reporter) | Vaccinia virus Venus reporter expression, fluorescence | Potency, µM (series often up to 36.5 µM), for the others: top-dose activity change, negative = inhibition, hits mostly inhibitors | hit rate 0.46% among 330,000 | AID 720580; calls by dose curve; tested in A549 cells; note: potency is the fitted concentration of half-maximal effect; nearly all actives have a fitted effect of over 30% in size
FMDV antiviral: foot and mouth disease virus antiviral activity | FMDV antiviral cell-based qHTS | Potency, µM (titrated, usually from 57.9 µM), for inactives: top-dose activity change, negative = inhibition, usual class: inhibitors | hit rate 1.2% among 410,000 | AID 1159524; calls by dose curve; tested in HEK293T cells; note: read-out not given here; potency is the fitted concentration of half-maximal effect; nearly all actives have a fitted effect of over 45% in size
HCMV antiviral: blocks human cytomegalovirus replication; HFF cells, HCMV-luciferase reporter, 72 h; stronger effect = lower value; activity change, negative = inhibition, % at 57.5 µM; hit rate 4.5% among 410,000; AID 1259415; in the data active = activity change below about -60%; inconclusive = no clear call, values can overlap the other calls; inactive = above about -39%
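Cell-based, HFFs, 1000 cells/well, 16 h 37C; cpds in DMSO + HCMV-luc, MOI 1 PFU/cell; 72 h 37C; OneGlo luminescence after 5 min RT; norm. to buffer vs Salinomycin 10uM.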
Vaccinia mCherry: inhibitors of vaccinia virus infection (mCherry reporter signal); AID 720579; Potency, µM (doses to about 36.5 µM), for the others: at the highest dose activity change, negative = inhibition, hits mostly inhibitors; hit rate 0.63% among 310,000; Vaccinia virus mCherry reporter infection, fluorescence; calls by dose curve; tested in A549 cells; note: potency is the fitted concentration of half-maximal effect; nearly all actives have a fitted effect of over 35% in size
* hit, by the source's call; i = inactive; ? = inconclusive; nt = not tested or not shown. The list is not random: actives were taken first. Their share in the collection is about 7.3%. % is set by controls: 0 for no effect and ±100 for the full control effect.

SMILES	HCV inh	Vaccinia Venus	FMDV antiviral	HCMV antiviral	Vaccinia mCherry
COc1ccc(Br)cc1CNC(=O)c1cc2n(n1)CCCN(Cc1ccc(C)cc1)C2=O	nt	-8%	-12%	7	-10%
Cc1ccc(Cn2ncc3c(N4CCOCC4)ncnc32)cc1	?	nt	?	-9	nt
CCOC(=O)c1ccc(NC(=O)CCc2nc(-c3ccc(C)cc3)no2)cc1	8.9µM*	nt	?	-30	nt
COc1cccc(Nc2nnc(SCc3cc([N+](=O)[O-])cc4c3OCOC4)s2)c1	11µM*	?	16µM*	-10	nt
Fc1ccc(Nc2ncnc3sc4c(c23)CCC4)cc1	3.2µM*	nt	-24%	?	nt
CCCN1C(=O)CC[C@@H](S(=O)(=O)c2ccccc2)[C@@H]1c1ccco1	nt	nt	nt	-24	nt
COc1ccc(-n2c(-c3ccccc3)cc3c2CCCC3=O)cc1	-11%	-26%	0%	8	?
COc1ccc2ncn(-c3ccccc3)c2c1	-31%	nt	10%	?	nt
O=C(Nc1ccccc1N1CCOCC1)c1ccc(Br)o1	?	nt	23%	-63*	nt
CN(C1CCCCC1)S(=O)(=O)c1ccc(F)c(C(=O)Nc2ccc(C(F)(F)F)cc2)c1	nt	-18%	?	-14	-23%
CSc1cccc(NC(=O)COc2ccccc2)c1	-9%	-21%	45%	-80*	-24%
CCCc1nn2c(=O)cc(COC(=O)c3ccc(NC(=O)COc4ccccc4)cc3)nc2s1	nt	-14%	-6%	-1	0%
Cc1ccc(NC(=O)c2nnn(CC(=O)Nc3ccc(C)c(Cl)c3)c2N)c(C)c1	nt	-10%	21%	-1	i
CCc1ccc(OCC(=O)O/N=C(\N)c2ccccn2)cc1	-1%	nt	75%	81	nt
CN1CCN(CCOC2c3ccccc3CSc3ccc(Cl)cc32)CC1 (configuration not stated)	?	?	-22%	-37	?
O=C(COC(=O)c1c2c(nc3ccccc13)CCCC2)c1cccs1	?	-14%	?	-8	-22%
Cc1csc2ncnc(N3CCN(C(=S)Nc4ccc(F)cc4F)CC3)c12	?	?	?	-77*	?
COC(=O)c1ccc(OC)c(Cn2c(=O)n(-c3cccc(Cl)c3)c(=O)c3c2c2cc(C)ccc2n3C)c1	nt	-2%	-10%	5	2%
COc1ccccc1N1CCN(C(=O)c2ccc(Cl)c(S(=O)(=O)NCc3ccco3)c2)CC1	8.9µM*	?	-25%	-8	?
Cc1ccc(-c2nc(CNC(=O)Nc3ccccc3)c(C)o2)cc1	nt	-25%	1%	-14	-27%
O=S(=O)(c1ccc(NC(=S)Nc2ccccc2)cc1)N1CCOCC1	15%	-13%	29%	-27	-13%
Cc1ccc(-n2nnnc2SC(C)C(=O)Nc2ccccc2-c2ccccc2)cc1 (configuration not stated)	8%	2%	-23%	-61*	i
Cc1snc(S(=O)(=O)/C(C#N)=N/Nc2cccc(C(F)(F)F)c2)c1C#N	-5%	?	28%	nt	11µM*
Cc1cc(C)n2nc(C)c(-c3ccc(Cl)cc3)c2n1	11µM*	nt	?	-18	nt
Cc1cc(NC(=O)CSc2nc3c(c(=O)n(C)c(=O)n3C)n2C(C)C)no1	0%	-4%	-25%	47	-16%
SMILES	HCV inh	Vaccinia Venus	FMDV antiviral	HCMV antiviral	Vaccinia mCherry
COc1ccc(-n2cnc3c(sc4nc(N5CCOCC5)c5c(c43)CCCC5)c2=O)cc1	-12%	2%	?	58	i
COc1cc(C(=O)N2CCN(c3ccccn3)CC2)cc(OC)c1OC	-7%	-14%	3%	-19	?
O=C(NCC(c1ccco1)N1CCCC1)c1ccc(Cl)c(S(=O)(=O)N2CCc3ccccc32)c1 (configuration not stated)	4.5µM*	?	?	?	?
Cc1nn(-c2ccccc2)c(C)c1-c1nnc(-c2c(C)nn(-c3ccccc3)c2C)o1	?	-1%	32µM*	2	-12%
CCOC(=O)c1sc(N)c(C(=O)OCC)c1COC(=O)C1CC(=O)N(Cc2ccco2)C1 (configuration not stated)	13µM*	-22%	-12%	29	nt
COc1ccc(-c2nsc3c(N4CCCCC4)ncnc23)cc1	-16%	nt	?	-83*	nt
CCNc1ncc2nc(-c3ccc(Cl)cc3)c(=O)n(Cc3ccc(F)cc3)c2n1	nt	nt	-15%	nt	nt
CC(C)c1ccc(NC(=O)CCCN2C(=S)NC(C)(C)CC2C)cc1 (configuration not stated)	-17%	-15%	12%	-86*	i
COc1ccc(CN2CCN(C(C)=O)CC2)cc1OC1CCN(C(=O)c2ccc3ccccc3n2)CC1	nt	6%	12%	nt	-4%
COc1ccc(CCNc2nc(-c3ccc(NC(C)=O)cc3)cs2)cc1OC	?	-18%	25µM*	-12	-6%
N#Cc1c(-c2ccco2)cc(-c2cccnc2)nc1N	11µM*	nt	-20%	62	nt
Cc1ccc(CN(C(=O)Cn2nnc3ccccc32)C(C(=O)NCc2ccco2)c2cccs2)cc1 (configuration not stated)	?	-21%	20%	8	nt
CCOC(=O)c1cnc2c(C(=O)OC)cccc2c1NCc1ccco1	4%	nt	-30%	98	nt
Cc1cc(C)c(C(=O)CSc2nnc(N)s2)c(C)c1	-3%	nt	-1%	0	nt
COc1ccc(Cl)cc1NC(=O)NCCN1CCNC1=O	12%	-10%	-5%	2	-13%
CCCNC(=O)CSc1nc2ccccc2nc1Cc1ccc(Cl)cc1	nt	-9%	0%	0	-16%
O=C(c1ccc(Cl)c([N+](=O)[O-])c1)N1CCN(c2ccccn2)CC1	-8%	-5%	-24%	?	-9%
c1ccc(N2CCN(Cc3nnc(-c4ccc5c(c4)OCO5)o3)CC2)cc1	nt	-9%	19%	10	-13%
COc1cc(C(=O)Nc2ccc3oc(-c4ccccc4)nc3c2)cc(OC)c1OC	nt	-6%	?	-81*	-11%
CC(=O)N1CCCC(c2cc(C(=O)Nc3ccccc3)no2)C1 (configuration not stated)	nt	4%	35µM*	-73*	-1%
Cc1ccc(C(=O)N2CCN(c3ccc([N+](=O)[O-])c(NCc4cccnc4)c3)CC2)cc1	13µM*	?	-12%	-36	-27%
Cc1ccc(NC(=O)N2CCN(C(=O)c3nsc4ccccc34)CC2)cc1C	nt	-21%	-4%	0	-17%

Screening results deposited in PubChem by National Center for Advancing Translational Sciences (NCATS).
